Laboratory results as given in PubChem BioAssay AID504377 (National Center for Advancing Translational Sciences (NCATS), 2011).
Active and inactive are the calls of the source. No rule for the calls is given here.

Experiment: Immunofluorescence assay for phosphorylation of ATM-targeted proteins for Identifying a Potential Treatment of Ataxia-Telangiectasia: SAR for Probe
Settings: F2111 A-T fibroblasts, KAP-1 pS824 immunofluorescence, NCS
Excerpt: NIH Chemical Genomics Center [NCGC] NIH Molecular Libraries Probe Centers Network [MLPCN] MLPCN Grant: MH089030-01 Assay Submitter (PI): Wei Zheng and Yosef Shiloh Ataxia-telangiectasia (A-T) is a devastating and progressive disease for which, there is no cure. Although A-T is a multisystem disease, it is stereotyped characterized by its neurological symptoms such as truncal ataxia, due to cerebellar cortical degeneration of the Purkinje and granule cells. Other symptoms of A-T are telangiectasias (dilated blood vessels), primary immunodeficiency, marked sensitivity to ionizing radiation (IR), chromosomal instability and predisposition to cancer. The underlying genetic cause of A-T is null mutations in the ATM (A-T mutated) gene. ATM is a nuclear serine/threonine kinase that functions as a master regulator of the cellular responses to double strand breaks (DSBs) in the DNA. Upon activation by DSBs, ATM phosphorylates a plethora of downstream targets, including KAP-1 on […]. KAP-1 phosphorylation occurs shortly in response to DSBs and mediates global chromatin relaxation, which facilitates DSB repair. To screen for small molecules that will compensate for the loss of ATM in cells derived from A-T patients, we monitored KAP-1 phosphorylation as a readout for ATM-like activity using an AlphaLISA assay. […]

| SMILES | Potency |
| --- | --- |
| CC(=O)c1c(O)c(C)c(O)c(Cc2c(O)c3c(c(C(=O)/C=C/c4ccccc4)c2O)OC(C)(C)C=C3)c1O | 10 µM (active) |
